# Bioassay records deposited in PubChem by National Center for Advancing Translational Sciences (NCATS).
# A549 tox: Nrf2 qHTS screen for inhibitors: counterscreen for cytotoxicity; A549 ARE-Fluc cells, CellTiter-Fluor viability, 18-24 h; Potency, µM (series often up to 46 µM), usual class: inhibitors; 390,000 tested, 0.16% active
#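 A549 ARE_Fluc cells in 5% FBS OPTI-MEM were exposed to compounds in concentration-response for 18-24 h at 37 deg C. Viability was read by CellTiter-Fluor fluorescence (Ex 405/Em 525) after 30 min, before the luciferase read.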
# Nrf2 block: Nrf2 qHTS screen for inhibitors. A549 ARE-Fluc reporter, luciferase luminescence, 18-24 h. Potency, µM (titrated, usually from 46 µM), hits mostly inhibitors. 360,000 tested, 2.1% active; further: nearly all actives have a fitted effect of over 60% in size
#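 A549 ARE_Fluc cells (5000/well, 5% FBS OPTI-MEM) pre-incubated 2 h, then treated with compounds 18-24 h at 37C/5% CO2 in concentration-response. CellTiter-Fluor viability read first; BugLite luciferase luminescence after 15 min at room temperature gives Nrf2 activity.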
# KB-V1 cytotox: qHTS assay for MDR1-selective chemotherapeutics: Primary screen using the drug-selected MDR subline cells KB-V1. 400,000 tested, 3.4% active. KB-V1 MDR cells viability, CellTiter-Glo, 72 h. Potency, µM (titrated, usually from 46.1 µM), usual class: cytotoxic. AID 1347076, 2019; further: nearly all actives have a fitted effect of over 60% in size
#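 KB-V1, DMEM (no phenol red) + 10% FBS; cpd pin-transferred, titration series; 72 h, 37 degrees C; CellTiter-Glo, luminescence. Data normalized, curve-fit.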
# PI4K2A inh: qHTS for small molecular inhibitors of PI4K2A | Phosphatidylinositol 4-kinase type 2-alpha (Homo sapiens), Q9BTU6 | purified PI4K2A, ADP-Glo luminescence, 1 h; stronger effect = lower value | 420,000 tested, 0.13% active | activity change, negative = inhibition, % at 76.9 µM; in the data active means activity change below about -50%; inconclusive means mostly about -30% to -49%
# Target sequence (Q9BTU6 whole entry, looked up): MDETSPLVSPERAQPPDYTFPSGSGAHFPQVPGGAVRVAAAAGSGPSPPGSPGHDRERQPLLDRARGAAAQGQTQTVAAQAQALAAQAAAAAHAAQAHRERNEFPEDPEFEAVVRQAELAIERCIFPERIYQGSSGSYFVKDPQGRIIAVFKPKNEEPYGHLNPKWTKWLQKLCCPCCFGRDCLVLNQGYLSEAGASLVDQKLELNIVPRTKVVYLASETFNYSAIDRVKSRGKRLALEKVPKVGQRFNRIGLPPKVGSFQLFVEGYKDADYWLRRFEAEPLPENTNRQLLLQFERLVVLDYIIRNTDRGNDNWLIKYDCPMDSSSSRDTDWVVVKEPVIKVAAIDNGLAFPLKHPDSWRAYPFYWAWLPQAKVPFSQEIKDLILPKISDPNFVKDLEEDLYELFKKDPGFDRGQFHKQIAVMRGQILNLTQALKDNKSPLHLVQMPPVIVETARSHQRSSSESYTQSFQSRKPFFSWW
#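 Compounds are screened against recombinant PI4K2A using PI as substrate and ATP, the latter dispensed at 300 microM. Reactions run one hour at ambient temperature before ADP-Glo detection; full inhibition defined by wells lacking enzyme.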
# KB-3-1 tox: qHTS assay for MDR1-selective chemotherapeutics: Primary screen using the parental adenocarcinoma cell KB-3-1. 400,000 tested, 1.4% active. KB-3-1 viability, CellTiter-Glo ATP luminescence, 72 h. Potency, µM (titrated, usually from 46.1 µM), usual class: cytotoxic; further: nearly all actives have a fitted effect of over 60% in size
#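 72 h, 37 °C compound treatment of KB-3-1 parental cells; CellTiter-Glo added, 10 min, luminescence read. Data corrected against DMSO-only plates and normalized before curve fitting.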
# Giardia killer: Small Molecules that selectively kill Giardia lamblia: qHTS | Giardia lamblia trophozoite viability | activity change, % at 7.66 µM, hits read low | 340,000 tested, 0.15% active | AID 540267, 2011; in the data active means activity change below about -80%; inconclusive means between about -30% and that limit;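 further: parasites exposed to compound for two days anaerobically before the ATP read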
#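 Trophozoite viability was measured as ATP-dependent luminescence, read 15-30 min after reagent addition. Before that, parasites at 100 cells/well were exposed to compounds for 48 h, anaerobically, at 37 deg C.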
# A number is an active result; n = inactive; u = inconclusive; x = no result given; [ ] = dose if it differs, or a comment. In the library only some 5.7% were active in any assay of this set; here they are far more common. Unless noted, the call rests on the fitted dose curve; in most records, active means well fitted curve in the direction sought with a large enough effect; inconclusive means small, poorly fitted or top-dose-only effect, or another doubt; inactive means no such curve, though single readings can be large; an effect the other way counts as inactive or inconclusive.
SMILES,A549 tox,Nrf2 block,KB-V1 cytotox,PI4K2A inh,KB-3-1 tox,Giardia killer
CC(=O)C1=C(C)NC(SCC(=O)c2ccc(Cl)cc2)=C(C#N)C1c1ccco1 (configuration not stated),n,u,21µM,n,n,n
O=C(Nc1ccc2c(c1)C(=O)N(CC1CCCO1)C2=O)c1ccc(Cl)c(Cl)c1 (configuration not stated),n,u,20.6µM,n,n,n
COc1ccc(C(=O)Nc2cccc(C(=O)NCc3ccccc3)c2)cc1,n,n,u,n,n,n
O=C(C1CCN(S(=O)(=O)N2CCC3(CC2)OCCO3)CC1)N1CCN(Cc2ccccc2)CC1,n,n,n,n,n,n
CC[C@H](CCCc1ccc(OC)cc1)CCC(=O)N(c1ccccc1)c1ccccc1,x,x,x,n,x,x
Cc1ccc(S(=O)(=O)N2C(=O)c3cccc4cccc2c34)cc1,u,15µM,n,n,u,n
O=C(C[n+]1cccc2cccc(O)c21)c1ccc(Cl)cc1,x,x,n,x,n,x
COc1ccc(Nc2cc(C(=O)NCCCN3CCN(c4ccc(OC)cc4)CC3)c3ccccc3n2)cc1,u,x,x,n,x,x
CN(C)c1ccc(C2C=C(c3ccc(Cl)cc3OC(F)F)Nc3ncnn32)cc1 (configuration not stated),n,n,11.6µM,n,n,n
C=CCNC(=S)N/N=C(\C)c1cc(OC)c(OC)c(OC)c1,n,u,15µM,n,n,n
CC(C)(C)C1CCc2onc(C(=O)N3CCOCC3)c2C1 (configuration not stated),n,n,21µM,n,n,n
CCOC(=O)[C@]12CCCCC/C=C\1N(Cc1ccc(OC)cc1)C(=O)[C@H]2CC(=O)N1CCCC1,x,x,x,n,x,x
COc1ccc(CN(C)C(C#Cc2ccccc2)Cc2ccccc2)c(OC)c1 (configuration not stated),x,x,x,n,x,x
COc1ccc(S(=O)(=O)N2CCOCC2)cc1C(=O)NCc1c(C)nn(Cc2ccccc2)c1C,n,n,u,n,n,n
CN(C)c1cc(Cl)c2nonc2c1N,n,n,u,-57.0,n,n
Cc1cc2n(c(=O)c1C#N)CCCN2c1cccc(Cl)c1,u,u,13µM,n,n,n
O=C(CCN1C(=O)/C(=C/c2ccccc2Cl)SC1=S)NNC(=O)c1cccnc1,n,n,n,n,n,n
COc1ccc(-c2cn(-c3ccccc3)c3[n+]2CCS3)cc1,n,2.6µM,n,n,3.3µM,n
C#CCN1CC(N(C)CCOC(=O)CCCc2ccccc2)CS1(=O)=O (configuration not stated),x,x,x,n,x,x
CN(c1cccc(Cl)c1)S(=O)(=O)c1cccc(C(=O)NC2=NCCS2)c1,n,u,21µM,n,23µM,n
Cc1ccccc1C=Nc1ccccc1C(N)=O,n,n,u,n,3.7µM,n
CC1CCN2c3ccccc3CC3(C(=O)OC(C)(C)OC3=O)C2C1 (configuration not stated),n,n,n,x,n,n
Cc1c(CCC(=O)NCc2ccc(F)cc2)c(=O)oc2cc(O)ccc12,n,n,n,n,n,x
Cc1cccc(N2CCN(C(=O)Cn3c(=O)c4cccn4c4ccc(F)cc43)CC2C)c1 (configuration not stated),n,u,x,n,x,x
Cc1onc(-c2ccccc2)c1C(=O)Cl,x,x,x,n,x,x
SMILES,A549 tox,Nrf2 block,KB-V1 cytotox,PI4K2A inh,KB-3-1 tox,Giardia killer
COc1ccc(N2CCN(C(=O)c3cccc(N4C(=O)C5CC=CC(C)C5C4=O)c3)CC2)cc1 (configuration not stated),n,n,18µM,n,n,n
Cc1ccc(C(=O)NCc2ccco2)cc1S(=O)(=O)Nc1cccc(Cl)c1,n,23.1µM,n,n,n,n
O=C(CSc1ccc(Cl)cc1)N1CCN(c2ncc(C(F)(F)F)cc2Cl)CC1,n,21µM,15µM,n,n,n
O=C1CC(c2ccccc2)=C(c2ccccc2)C1c1ccccc1 (configuration not stated),n,n,10µM,n,u,n
CC1=Nc2cc(C(=O)NC3CCC(C)CC3)ccc2Sc2c(C)ccc(C)c21 (configuration not stated),n,u,0.26µM,n,0.52µM,x
CCc1ccc(CN(Cc2ccco2)C(=O)c2cc(-c3ccc(C)c(F)c3)on2)cc1,n,16.4µM,x,n,x,x
O=C(Cn1nnc(-c2ccc(N3CCOCC3)cc2)n1)c1ccc(F)cc1,x,x,x,n,x,x
CC(C)N1CCCCC(NC(=O)c2cccc(F)c2)C1=O (configuration not stated),x,x,x,n,x,x
CCOc1ccc(NC(=O)CSc2nnc(-c3ccco3)n2C)cc1,n,n,n,n,n,n
CCCCCCCCN(CCCCCCCC)c1ccc(/C=C/c2ccnc3ccccc23)cc1,x,x,n,x,u,x
CC(C)c1nnc(NC(=O)c2c(O)c3cccc4c3n(c2=O)CCC4)s1,u,16µM,u,n,u,n
COc1ccccc1NC(=O)CSc1nnc(-c2ccoc2C)o1,n,u,u,n,12µM,n
O=C(c1sccc1Cl)N1CCC(n2nnc3ncccc32)CC1,x,x,x,n,x,x
Cc1cc(C)nc(SC2=CS(=O)(=O)c3ccccc32)n1,n,u,u,n,18.4µM,n
Cc1ccc(SC[C@H](Cc2ccccc2)N2CCN(CC(C)C)CCC2=O)cc1,n,u,n,n,n,n
O=[N+]([O-])CC(c1ccccc1)c1c[nH]c2ccccc12 (configuration not stated),n,n,u,n,16.4µM,n
COC(=O)c1cn(-c2ccc3c(c2)[C@@]2(CC(=O)N(C)C2c2ccccc2)C(=O)N3CC(C)C)nn1 (some centres not stated),x,x,x,n,x,x
CN(C)c1ccc(/C=C2\C=Cc3ccccc32)cc1N,x,x,n,x,n,x
O=C(CN1C(=O)CC(c2ccc(F)cc2)=Nc2ccccc21)NCc1ccccc1Cl,n,n,n,n,n,x
